The panel holds about 79,000 compounds, 15% with a hit somewhere; the sample as a whole holds those more often. Calls of active or inactive are those of the source. Rule as the data show it: active = growth inhibition above about 70%; inactive = the rest.
Legend:
[1] = NCI Yeast Anticancer Drug Screen. Data for the rad50 strain (AID 155);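 also: 0% = growth of vehicle-only cultures of the same strain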; settings: S. cerevisiae rad50 strain growth inhibition; at 50.0 µM; stronger effect = higher value
Procedure, shortened: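 DNA repair mutant yeast, compound exposure, growth read-out; inhibition is taken relative to vehicle.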

[2] = NCI Yeast Anticancer Drug Screen. Data for the mec2-1 strain (AID 157); settings: S. cerevisiae mec2-1 strain, at 50.0 µM, stronger effect = higher value
Procedure, shortened: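 Each compound was tested on mec2-1 yeast, a strain altered in DNA damage repair or cell cycle control. Growth inhibition is reported relative to vehicle.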

[3] = NCI Yeast Anticancer Drug Screen. Data for the sgs1 mgt1 strain (AID 161);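 also: 0% = growth of cultures given vehicle only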; settings: S. cerevisiae sgs1 mgt1 strain, at 50.0 µM, stronger effect = higher value
Procedure, shortened: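 Mutant yeast exposed to compound; growth scored against vehicle-only wells.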

[4] = NCI Yeast Anticancer Drug Screen. Data for the cln2 rad14 strain (AID 165);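 also: 0% = growth equal to vehicle treated cultures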; settings: S. cerevisiae cln2 rad14 strain, at 50.0 µM, stronger effect = higher value
Procedure, shortened: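 Test compounds were added to cln2 rad14 yeast cultures; inhibition of growth was then determined by comparison with vehicle treatment.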

[5] = NCI Yeast Anticancer Drug Screen. Data for the bub3 strain (AID 167); settings: S. cerevisiae bub3 mutant strain, at 50.0 µM, stronger effect = higher value
Procedure, shortened: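 In this screen, a yeast mutant lacking normal mitotic checkpoint function is challenged with compound. Relative growth versus vehicle gives the inhibition value.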

[6] = NCI Yeast Anticancer Drug Screen. Data for the mlh1 rad18 strain (AID 175); settings: S. cerevisiae mlh1 rad18 strain growth inhibition; at 50.0 µM; stronger effect = higher value
Procedure, shortened: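 Inhibition values reflect reduced growth of mutant yeast versus vehicle-treated controls following compound exposure; the mutations affect DNA damage repair.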

Measured: growth inhibition

C1CCC(CN2CCN(CC3CCCCO3)CC2)OC1 (stereo not given)
inactive: [1] -2.4% | [2] -11.5% | [3] -1.05% | [4] -41.8% | [5] 0.25% | [6] 3.05%

NNC(=O)C(=O)NN=C(C(Cl)(Cl)CO)C(Cl)(Cl)CO
inactive: [1] 18.9% | [2] -0.65% | [3] 15.1% | [4] 14.1% | [5] 22.3% | [6] 20.4%

CN(C)c1ccc(/C=C(\NC(=O)c2ccccc2)c2nn(C)c(=O)o2)cc1
inactive: [1] -15.8% | [2] -4.8% | [3] -11.1% | [4] -20.9% | [5] -1.4% | [6] -22.6%

NNc1cn[nH]c(=O)c1Cl
inactive: [1] -16.6% | [2] -28.2% | [3] -10.1% | [4] 4.4% | [5] -3.85% | [6] -26.4%

CC(C#N)NCc1ccc(C(C)NC(C)C#N)cc1 (stereo not given)
inactive: [1] 4.5% | [2] 2.15% | [3] -43.8% | [4] -26.1% | [5] -10.8% | [6] -15.7%

CC(=O)OCC1OC(Oc2cccc(C=C(C(C)=O)C(C)=O)c2)C(OC(C)=O)C(OC(C)=O)C1OC(C)=O (stereo not given)
inactive: [1] 9.25% | [2] 3.25% | [3] 6.65% | [4] 5.3% | [5] 0.65% | [6] 30.7%

COc1nc(C(=O)O)c(Cl)c(OC)c1Cl
inactive: [1] -34.6% | [2] -21.8% | [3] -40.5% | [4] -4.95% | [5] -39.6% | [6] -35%

COc1ccc(NC2C(=O)C3(C)CCC2C3(C)C)cc1 (stereo not given)
inactive: [1] -17.2% | [2] -10.9% | [3] -8.25% | [4] -49.3% | [5] 12.2% | [6] -41.1%

O=C(N/N=C/C=C/c1ccccc1)NNC(=O)c1cc([N+](=O)[O-])cc([N+](=O)[O-])c1
inactive: [1] 31% | [2] 10.8% | [3] 38.3% | [4] 13.8% | [5] 2.65% | [6] 24.2%

C=CCOC(=O)OC(C)C(=O)OCC=C (stereo not given)
inactive: [1] 27% | [2] 13.1% | [3] 15.4% | [4] 7.55% | [5] -2.25% | [6] -2.5%

Cc1cc(C)nc(NS(=O)(=O)c2ccc(NC(=O)c3cccn4c(=O)c5ccccc5nc34)cc2)n1
inactive: [1] 12.7% | [2] 0.6% | [3] 16.9% | [4] 27.6% | [5] 27.1% | [6] 0.25%

CCCCCCCCC1C(CCCCCCCC(=O)OC)C2(Cl)C(Cl)=C(Cl)C1(Cl)C2(Cl)Cl (stereo not given)
inactive: [1] 25.6% | [2] -11.5% | [3] -1.05% | [4] 3.05% | [5] -1.2% | [6] 14.3%

CC(C)(C)C1=Cc2cc3cc(C(C)(C)C)[nH]c(=O)c3cc2S(=O)(=O)N1
inactive: [1] -23.2% | [2] -22.6% | [3] -14.4% | [4] 3% | [5] 5.4% | [6] -20.9%

Cc1ccc(-c2cs/c(=N\N=C3/CSC(=O)N3Cc3ccccc3)n2-c2ccccc2)cc1
inactive: [1] 41.1% | [2] 22.8% | [3] 12.1% | [4] 0.35% | [5] -2.55% | [6] 40.4%

CN(C)Cc1c[nH]c2nc[nH]c(=O)c12
inactive: [1] -1.3% | [2] -31.4% | [3] -31.4% | [4] 6% | [5] -9.5% | [6] -16.4%

CC1(C)[C@@H]2C[C@H]1C(Cc1cccc(C[C@H]3c4cc(-c5ccccn5)ncc4[C@H]4C[C@@H]3C4(C)C)c1)c1cc(-c3ccccn3)ncc12 (stereo not given in full)
inactive: [1] -2.2% | [2] -14.7% | [3] 4.95% | [4] -7.7% | [5] 45.2% | [6] -8.65%

CCCCCCCCCCCC(=O)N(CCOC(=O)c1ccccc1)CCc1ccccc1
inactive: [1] 32.6% | [2] 9.45% | [3] 16.6% | [4] 19.2% | [5] -3.2% | [6] 24.5%

CC(=O)Nc1ccc(C(=O)NN2C(=O)C(Cl)/C2=C/c2ccco2)cc1 (stereo not given)
inactive: [1] 1.1% | [2] -8.55% | [3] -28.8% | [4] -4.75% | [5] -22.8% | [6] -20.4%

Cc1c(O)c2c(c(O)c1Cc1ccc(C#N)cc1)C(=O)c1ccccc1C2=O
inactive: [1] -4.5% | [2] 31.4% | [3] 17.9% | [4] -4.25% | [5] -1.95% | [6] -0.9%

CCOC(=O)c1ccc(NC(C)=O)cc1
inactive: [1] 18% | [2] 9.2% | [3] 9.3% | [4] -5.45% | [5] -4.45% | [6] 12.1%

CCOC(=O)C1=C(O)C(=O)c2ccoc2C1=O
inactive: [1] -52.9% | [2] -35.2% | [3] -58% | [4] -7.15% | [5] -32.5% | [6] -32%

Cc1ccccc1N=C(N)NC#N
inactive: [1] -14% | [2] -31.9% | [3] -15.1% | [4] -4.65% | [5] -13.2% | [6] -49.7%

CC(=O)[C@H]1CC[C@H]2[C@@H]3CC=C4C=CCC[C@@H]4[C@H]3CC[C@]12C
inactive: [1] -14.1% | [2] 20.1% | [3] 22.9% | [4] -52% | [5] 18.8% | [6] 24.4%

COC1/C=C/OC2(C)Oc3c(C)c(O)c4c(c3C2=O)C(N)=C(Nc2ccccc2)C(=NC(=O)C(C)=CC=CC(C)C(O)C(C)C(O)C(C)C(OC(C)=O)C1C)C4=O (stereo not given)
inactive: [1] 15.5% | [2] 45.5% | [3] 41.9% | [4] 46.5% | [5] 16.9% | [6] 39.9%

CCOc1ccc(C(=O)OCCCl)cc1
inactive: [1] 9.85% | [2] 0.75% | [3] -3.1% | [4] 5.25% | [5] 6.75% | [6] 10.6%

COc1cc2c(c(O)c1C)C(=O)CC(c1ccccc1)O2 (stereo not given)
inactive: [1] 15.4% | [2] -46.3% | [3] 16% | [4] 2.15% | [5] -4.25% | [6] 11.7%

CC(C)(C)OC(=O)C(N)Cc1ccccc1 (stereo not given)
inactive: [1] -5.8% | [2] -6.6% | [3] 20.9% | [4] 0.35% | [5] 3.35% | [6] -22.6%

CC[O-].CC[O-].O=C1c2ccccc2C(=O)c2c(O)ccc([O-])c21.O=C1c2ccccc2C(=O)c2c(O)ccc([O-])c21.[Ti+4]
inactive: [1] -20.6% | [2] 1.75% | [3] -3.45% | [4] -4.3% | [5] -17.9% | [6] -14.8%

CCOC(=O)Nc1nc(-c2ccc(Br)cc2)cs1
inactive: [1] -11.5% | [2] -5.4% | [3] -2.1% | [4] -37.6% | [5] 14.1% | [6] -17.9%

N=C(N)n1ncc2c1CCCC2=O
inactive: [1] -17.4% | [2] 19.9% | [3] -6.1% | [4] -20.2% | [5] 6.1% | [6] 1.75%

CC(C)(C)c1ccc(C(=O)N2CCOC23CCCCC3)cc1
inactive: [1] -11.7% | [2] -20.1% | [3] 7.25% | [4] 3.2% | [5] 17.1% | [6] -38.5%

CCCCC(CC)CN(CC(CC)CCCC)C(=O)C(C)OC(=O)C(CC)CCCC (stereo not given)
inactive: [1] 3.7% | [2] 6.1% | [3] 18% | [4] -4.3% | [5] 14.8% | [6] 16.9%

N#CCCN(C(=O)COc1ccc(Cl)cc1Cl)C1CCCCC1
active: [1] 85% | [2] 87.7% | [3] 73% | [4] 87.2% | [5] 89.3% | [6] 95%

Nc1[nH]c(=S)nc2snnc12
inactive: [1] 3% | [2] -6.6% | [3] 9.4% | [4] 11.2% | [5] 3.1% | [6] 14.8%

CCc1nc2c([nH]1)c(=O)n(C)c(=O)n2C
inactive: [1] 35% | [2] -4.6% | [3] 11.6% | [4] 16.5% | [5] -20.6% | [6] 20.4%

COCCNC1CCC2(SCCS2)c2[nH]c3ccccc3c21 (stereo not given)
inactive: [1] -10.3% | [2] -12.8% | [3] 15.1% | [4] -14% | [5] -9% | [6] 40.2%

O=S(=O)(O)c1ccccc1/C=N\N=C\c1ccccc1S(=O)(=O)O
inactive: [1] 10.8% | [2] 1.85% | [3] 11.7% | [4] 17.4% | [5] -6.4% | [6] 12.8%

COc1ccc(Br)cc1C=Nc1ccccc1
inactive: [1] 14.9% | [2] 3.05% | [3] 19.2% | [4] -8.05% | [5] 9.05% | [6] 4.85%

O=C(O)C(Cc1ccccc1)N1C(=O)c2ccccc2C1=O (stereo not given)
inactive: [1] 1.7% | [2] -17.5% | [3] -35.6% | [4] -19.6% | [5] -36.5% | [6] 5.55%

CC(C)(C)CP(=S)(CCP(CCP(=S)(CC(C)(C)C)CC(C)(C)C)CCP(=S)(CC(C)(C)C)CC(C)(C)C)CC(C)(C)C
inactive: [1] -0.75% | [2] -14.6% | [3] -18% | [4] 9.6% | [5] 0.65% | [6] -16.1%

Source: PubChem BioAssay (NCI)
